{
  "source": "PubChem BioAssay AID1509",
  "about": "(The Scripps Research Institute Molecular Screening Center, 2009)",
  "note": "Screen size: about 220,000 compounds; about 770 (0.35%) were called active. Only a selection was taken, and actives are over-represented in it overall. Values without a mark were called inactive. Cut-off read from the data, not from the text of the source: active = activation above about 11%; inactive = the rest.",
  "data": [
    {"molecular_target": "Sphingosine 1-phosphate receptor 4 (Homo sapiens) (UniProt O95977)", "sequence (O95977 whole entry, looked up)": "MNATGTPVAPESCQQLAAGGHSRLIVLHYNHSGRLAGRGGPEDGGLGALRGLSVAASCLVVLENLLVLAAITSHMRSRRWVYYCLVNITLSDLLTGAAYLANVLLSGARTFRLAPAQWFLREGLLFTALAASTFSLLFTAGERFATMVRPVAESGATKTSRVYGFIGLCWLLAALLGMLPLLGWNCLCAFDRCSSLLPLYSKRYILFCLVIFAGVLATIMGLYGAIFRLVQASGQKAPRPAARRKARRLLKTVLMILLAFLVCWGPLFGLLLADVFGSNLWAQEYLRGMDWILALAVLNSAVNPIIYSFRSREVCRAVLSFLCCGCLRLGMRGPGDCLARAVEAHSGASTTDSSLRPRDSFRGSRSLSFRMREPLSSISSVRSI", "assay": "activators of human S1P4 receptor – cell-based, primary screen (AID 1509);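 note: 0% = DMSO vehicle and 100% = reference agonist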", "settings": "S1P4-expressing cell line, agonist reporter assay; at 4.98 µM; stronger effect = higher value", "values": [
      {"smiles": "CN(Cc1ccccc1)C(=O)COC(=O)c1ccccc1Nc1ccccc1", "activation": "-0.61%"},
      {"smiles": "Cc1cc(C)cc(NC(=O)Cn2cnc3c(nnn3Cc3ccc(F)cc3)c2=O)c1", "activation": "-0.07%"},
      {"smiles": "Cc1ccc(-n2c(C)cc(C(=O)CN3C(=O)C(=O)N(C4CCCC4)C3=O)c2C)cc1", "activation": "0.78%"},
      {"smiles": "COc1ccc(NC(=O)CSc2ncnc3[nH]ncc23)cc1", "activation": "-1.23%"},
      {"smiles": "O=C(/C(=C/c1cccc(Cl)c1)c1nc2ccccc2[nH]1)c1ccccc1", "activation": "-0.48%"},
      {"smiles": "Cc1nn(CC(=O)Nc2ccc(N(C)C)cc2)c(C)c1[N+](=O)[O-]", "activation": "-0.79%"},
      {"smiles": "COc1ccc(N(CC(=O)NC2CCCC2)C(=O)CS(=O)CC(=O)Nc2ccc3c(c2)OCO3)cc1", "note": "(stereo not drawn)", "activation": "1.8%"},
      {"smiles": "CC(=O)Nc1ccccc1NC(=O)c1cc(C)cc(C)c1", "activation": "52.2% (active)"},
      {"smiles": "O=C(CCCn1c(SCC(=O)c2ccc(F)cc2)nc2ccccc2c1=O)NCc1ccco1", "activation": "30.4% (active)"},
      {"smiles": "CCOc1cnc(-c2c(-c3ccccc3Cl)noc2C)o1", "activation": "0.62%"},
      {"smiles": "CCn1c(CNC(=O)c2ccc(OC)c(OC)c2)nnc1SCC(=O)Nc1ccccc1", "activation": "21.5% (active)"},
      {"smiles": "O=C(COC(=O)c1ccco1)NCc1ccc(Cl)cc1", "activation": "0.62%"},
      {"smiles": "CCn1c(Cc2ccccc2)nnc1SCC(=O)Nc1ccccc1", "activation": "-2.58%"},
      {"smiles": "COc1ccc(C(=O)N2CCc3cc(OC)c(OC)cc3C2c2cccc([N+](=O)[O-])c2)cc1", "note": "(stereo not drawn)", "activation": "0.65%"},
      {"smiles": "CN(C)S(=O)(=O)c1cc(NC(=O)CN2C(=O)NC3(CCCc4ccccc43)C2=O)ccc1Cl", "note": "(stereo not drawn)", "activation": "0.63%"},
      {"smiles": "CCC1=NN2C(=N)/C(=C/c3cc(C)n(-c4ccccc4)c3C)C(=O)N=C2S1", "activation": "-0.01%"},
      {"smiles": "COc1cc(/C=C/C(=O)OCC(=O)Nc2cccc(Oc3ccccc3)c2)ccc1O", "activation": "0.15%"},
      {"smiles": "O=C(CSc1ccccc1)Nc1cc(Cl)ccc1Oc1ccccc1", "activation": "0.59%"},
      {"smiles": "C=CCNC(=O)c1ccccc1NC(=O)c1ccc(Cl)c(S(=O)(=O)Nc2cccc(C)c2C)c1", "activation": "2.53%"},
      {"smiles": "COc1ccccc1N1N=C(c2cccs2)CC1c1ccccc1", "note": "(stereo not drawn)", "activation": "7.12%"},
      {"smiles": "Cc1cc(C)nc(N(C#N)CC(=O)Nc2ccccc2)n1", "activation": "14.7% (active)"},
      {"smiles": "Cc1cc(NC(=O)CSc2nnc(Nc3ccccc3F)s2)no1", "activation": "0.31%"},
      {"smiles": "CCOc1ccc(-c2nnc(-c3ccco3)o2)cc1", "activation": "13.2% (active)"},
      {"smiles": "COc1ccc(-n2c(C)cc(C(=O)COC(=O)c3cc(OC)c(OC)cc3NC(=O)c3cccs3)c2C)cc1", "activation": "-0.44%"},
      {"smiles": "CCN(CC)C(=O)Cn1cc(S(=O)(=O)CC(=O)NCc2ccc3c(c2)OCO3)c2ccccc21", "activation": "-1.22%"},
      {"smiles": "c1ccc2c(c1)OCCOCCOCCO2", "activation": "0.22%"},
      {"smiles": "CCCCCNC(=O)c1cccnc1SCC(=O)Nc1ccccc1OC", "activation": "19.3% (active)"},
      {"smiles": "COc1ccc(C(C(=O)NC(C)(C)C)N(C(=O)Cn2nnc3ccccc32)c2ccc(C(C)=O)cc2)cc1O", "note": "(stereo not drawn)", "activation": "0.1%"},
      {"smiles": "Cc1ccccc1N1CCN(Cc2nc(Cc3ccccc3F)no2)CC1", "activation": "0.64%"},
      {"smiles": "CC(C)(C)OC(=O)N1CCC(NC(=O)c2[nH]cnc2C(=O)N[C@@H](Cc2ccccc2)C(=O)OCc2ccccc2)CC1", "activation": "0.67%"},
      {"smiles": "Cc1noc(C)c1COC(=O)Cn1c(C)nc2ccccc21", "activation": "-0.11%"},
      {"smiles": "O=C(O)/C=C/c1ccc(S(=O)(=O)N2CCCCCC2)cc1", "activation": "1.37%"},
      {"smiles": "CCOc1ccc(N2C(=O)CC(N(CCc3ccc(OC)c(OC)c3)C(=S)Nc3ccccc3)C2=O)cc1", "note": "(stereo not drawn)", "activation": "1.87%"},
      {"smiles": "CCC(=O)Oc1cccc(C(=O)Nc2ccc(-c3nnc(-c4ccco4)o3)cc2)c1", "activation": "1.45%"},
      {"smiles": "NC(=O)C1=C[C@H](c2csc3ccccc23)C[C@H](OCc2ccc(CO)cc2)O1", "activation": "3.3%"},
      {"smiles": "CCc1ccc(/C=N/NC(=O)c2ccc(OC3CCCC3)cc2)s1", "activation": "0.66%"},
      {"smiles": "CN(C)S(=O)(=O)c1ccc(Cl)c(NC(=O)COC(=O)CC(NC(N)=O)c2ccc(Cl)cc2)c1", "note": "(stereo not drawn)", "activation": "1.79%"},
      {"smiles": "O=C(Nc1ccc(N2CCOCC2)cc1)c1ccc2c(c1)OCO2", "activation": "1.77%"},
      {"smiles": "O=C(COC(=O)c1ccccc1SCC(=O)NC1CCCCC1)NC1CCCCC1", "activation": "0.41%"},
      {"smiles": "Cc1ccc2c(c1)nnc1nnc(SCC(=O)O)n12", "activation": "0.65%"},
      {"smiles": "CCN(CC)CCNC(=O)c1sc2ncn(CC(=O)Nc3ccc(C)c(Cl)c3)c(=O)c2c1C", "activation": "-1.34%"},
      {"smiles": "Cc1cc2c(C)nc(N/N=C/c3ccccc3)nc2o1", "activation": "-1.39%"},
      {"smiles": "CCOC(=O)CC(NC(=O)C1c2ccccc2Oc2ccccc21)c1ccc(C)cc1", "note": "(stereo not drawn)", "activation": "-0.87%"},
      {"smiles": "COC(=O)C1=C(C)N(C)C(=O)NC1c1ccc([N+](=O)[O-])o1", "note": "(stereo not drawn)", "activation": "0.41%"},
      {"smiles": "O=C(CSc1nnc(Cc2ccccc2)n1-c1ccccc1)N1CCOCC1", "activation": "-2.13%"},
      {"smiles": "COc1ccc(C2CC(c3cccs3)=NN2c2ccc(F)cc2)cc1OC", "note": "(stereo not drawn)", "activation": "19.4% (active)"},
      {"smiles": "CC(=O)Nc1ccc(Nc2c3ccccc3nc3ccccc23)cc1", "activation": "4.18%"},
      {"smiles": "COc1cccc(CN(C)CC(=O)Nc2ccccc2C(=O)Nc2ccccc2)c1", "activation": "0.57%"}
    ]}
  ]
}
